Hits are enriched below; roughly 15% of the tested compounds scored in any of these assays.
ALOX12 inh – Primary qHTS assay for inhibitors of human arachidonate 12S-lipoxygenase (ALOX12): Round 2 | actives 1.1% (n = 580,000) | purified 12hLO, xylenol orange hydroperoxide absorbance | AID 1671190, 2021 | Potency, µM (series often up to 108 µM), for inactives: at the top dose activity change, negative = inhibition, usual class: inhibitors
Target sequence (P18054 whole entry, looked up): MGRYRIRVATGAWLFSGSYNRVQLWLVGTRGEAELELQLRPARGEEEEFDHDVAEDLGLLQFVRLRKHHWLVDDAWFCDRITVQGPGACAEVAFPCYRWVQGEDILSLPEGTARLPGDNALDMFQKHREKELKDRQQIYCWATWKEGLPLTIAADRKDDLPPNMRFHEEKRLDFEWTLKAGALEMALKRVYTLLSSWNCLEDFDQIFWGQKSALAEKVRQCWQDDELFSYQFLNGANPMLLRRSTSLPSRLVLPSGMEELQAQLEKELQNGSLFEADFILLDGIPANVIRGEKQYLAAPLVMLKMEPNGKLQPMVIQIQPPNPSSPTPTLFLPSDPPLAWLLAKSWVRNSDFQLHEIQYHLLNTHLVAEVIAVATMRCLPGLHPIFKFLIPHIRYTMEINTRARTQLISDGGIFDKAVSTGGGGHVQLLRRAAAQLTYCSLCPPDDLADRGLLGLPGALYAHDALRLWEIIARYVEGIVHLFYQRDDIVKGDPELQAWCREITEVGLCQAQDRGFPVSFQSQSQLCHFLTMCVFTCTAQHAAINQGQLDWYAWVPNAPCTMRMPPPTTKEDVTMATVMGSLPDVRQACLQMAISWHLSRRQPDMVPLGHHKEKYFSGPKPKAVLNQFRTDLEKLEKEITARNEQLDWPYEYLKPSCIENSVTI
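Purified human 12hLO (150 nM final) in 25 mM Hepes, 0.01% Triton X-100, pH 7.0 was preincubated 15 min at room temperature with compound. Then 40 uM arachidonic acid was added, 30 min. Hydroperoxide was read by Fe-XO absorbance ratio 573/405 nm.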
RORgamma inh – qHTS for inhibitors of ROR gamma transcriptional activity; Nuclear receptor ROR-gamma (Mus musculus), P51450; Drosophila S2 Gal4-RORgamma UAS-luciferase reporter, 20 h; Potency, µM (top dose mostly 53.6 µM), for the others: top-dose activity change, negative = inhibition, usual class: inhibitors; actives 5.4% (n = 310,000); AID 2551, 2010; also: nearly all actives have a fitted effect of over 60% in size
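Stably transfected Drosophila Schneider cells are the test system, with ROR gamma fused to Gal4 and luciferase under UAS control; luminescence is read after 20 hr of 700 uM copper sulfate induction at ambient temperature.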
TDP1 cell CPT – qHTS for Inhibitors of human tyrosyl-DNA phosphodiesterase 1 (TDP1): qHTS in cells in presence of CPT; Potency, µM (titrated, usually from 46.2 µM), for the others: at the top dose activity change, negative = growth inhibition, usual class: inhibitors; chicken DT40 Tdp1-/-;hTDP1 cells + 20 nM CPT, ATP luminescence, 48 h; AID 686979, 2013; actives 12% (n = 420,000); also: nearly all actives have a fitted effect of over 55% in size
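Chicken DT40 Tdp1-/- cells stably complemented with human TDP1 were seeded at 400 cells/well in medium containing 20 nM camptothecin, exposed to pin-transferred compounds, and grown at 37 °C for at least 48 hr. Viability was read as ATP luminescence.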
ELG1 DNA repair – qHTS screen for small molecules that inhibit ELG1-dependent DNA repair in human embryonic kidney (HEK293T) cells expressing luciferase-tagged ELG1; Potency, µM (series often up to 46.1 µM), without a hit: at the highest dose activity change, negative = inhibition, actives largely listed as inhibitors; actives 2.3% (n = 330,000); HEK293T ELG1-luciferase reporter, luminescence, 16 h; DNA damage induced by 5-fluorouridine; also: nearly all actives have a fitted effect of over 55% in size
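In this reporter screen, reduction of luminescence relative to DMSO vehicle indicated activity. Compounds and 5-fluorouridine were added together to 2,000 cells per well, incubated for 16 hr at 37 °C, then developed with ONE-Glo.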
TDP1 cell noCPT – qHTS for Inhibitors of human tyrosyl-DNA phosphodiesterase 1 (TDP1): qHTS in cells in absence of CPT; Potency, µM (highest dose often 46.2 µM), for the others: top-dose activity change, negative = growth inhibition, actives largely listed as inhibitors; actives 15% (n = 420,000); AID 686978, 2013; DT40 Tdp1-/- hTDP1 cells, no CPT, ATP luminescence, 48 h; also: nearly all actives have a fitted effect of over 55% in size
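Growth kinetics read by CellTiter-Glo luminescence after ≥48 hr at 37 °C. Cells: DT40 Tdp1-/- stably carrying human TDP1, 400 per well, compound exposure in the absence of CPT (DMSO vehicle).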
Gal4-VP16 FLuc – VP16 counterscreen qHTS for inhibitors of ROR gamma transcriptional activity | Drosophila S2 Gal4-VP16 UAS-luciferase, luminescence, 20 h | Potency, µM (titrated, usually from 53.6 µM), for inactives: at the highest dose activity, negative = inhibition, usual class: inhibitors | AID 2546, 2010 | actives 3.5% (n = 310,000);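 also: Gal4-VP16 expression switched on by copper sulfate through the metallothionein promoter; nearly all actives have a fitted effect of over 50% in size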
An asterisk follows results filed as active; u = inconclusive; x = no result given; [ ] = dose if it differs, or a comment. Calls follow the shape of the dose curve; as a rule, active = well fitted curve in the direction sought with a large enough effect; inconclusive = small, poorly fitted or top-dose-only effect, or another doubt; inactive = no such curve, though single readings can be large; an effect the other way counts as inactive or inconclusive. % is scaled to controls: 0 for no effect and ±100 for the full control effect; potency is read from the fitted curve at half-maximal effect.

SMILES | ALOX12 inh | RORgamma inh | TDP1 cell CPT | ELG1 DNA repair | TDP1 cell noCPT | Gal4-VP16 FLuc
O=C(c1csnn1)N1CCC2(CCCN(C(c3ccccc3)c3ccccc3)C2)CC1 | 12.5%[57.4 µM] | 20.7% | 18.4µM* | x | u | 0.5%
CSc1cccc(-n2cc(-c3ccc4c(c3)OCO4)[nH]c2=O)c1 | x | 10.2% | 4.61µM* | u | 5.17µM* | 0.0%
Cc1ccsc1C(=O)OC(C)C(=O)Nc1ccc(Cl)cn1 (stereo not drawn) | 1.7% | x | u | -0.7% | 25.9µM* | x
COc1ccccc1-n1cnc2sc(C)c(C)c2c1=O | -1.4% | -6.1% | -15.8% | 19.2% | 2.5% | -17.3%
Cc1[nH]c2ccccc2c1C(=O)CSc1nc2ncc(Cl)cc2[nH]1 | -25.2% | -17.6% | 13µM* | -5.8% | u | -19.9%
O=C1COCCN1C1CCN(Cc2ccc(C(F)(F)F)cc2)CC1 | 16.0%[6.33 µM] | x | x | x | x | x
C/C(=N\Nc1cc(C)nc(-c2ccccc2)n1)c1cccc([N+](=O)[O-])c1 | -1.9% | u | 20.6µM* | 14.6µM* | u | -5.9%
O=C(Cn1cccc1-c1nc(-c2ccccc2)no1)N1CCN(c2ccccc2F)CC1 | 21.0% | x | x | x | x | x
COC(=O)c1ccc(CNC(=O)c2cccc(CS(C)=O)c2)cc1 (stereo not drawn) | -6.2% | x | x | x | x | x
COC(=O)c1cc(Nc2nc3ccccc3nc2NS(=O)(=O)c2ccc(C)cc2)ccc1Cl | u | x | 18.4µM* | x | 6.51µM* | x
CN(c1ccccc1)S(=O)(=O)c1ccc(NC(=S)NC(=O)c2ccccc2)cc1 | 14.1µM* | 17.8µM* | u | u | 25.9µM* | u
CN(CC(=O)Nc1ccc(Cl)c(C(F)(F)F)c1)C(=O)C1CCN(C(=O)c2ccc(Cl)cc2)CC1 | 184.9% | x | u | x | u | x
Cn1cc(CN2C[C@@H](F)[C@@H](OCc3nc4ccccc4[nH]3)C2)c2ccccc21 | 37.6%[176 µM] | x | x | x | x | x
C/C(Cn1nc([N+](=O)[O-])cc1C)=N\NC(=O)c1ccc(O)cc1O | u | 1.58µM* | -8.0% | u | -5.2% | 14.1µM*
Cc1cnc(CN2CC3(CCCN(c4ccc(C#N)cn4)C3)CCC2=O)cn1 (stereo not drawn) | -14.5% | x | x | x | x | x
N=C1/C(=C\c2ccc(SCc3ccco3)o2)C(=O)N=C2SC=NN12 | -17.3% | -0.8% | -8.7% | 17.7% | -13.0% | 0.5%
CC1Cc2ccccc2N1C(=O)CN1CCN(S(=O)(=O)c2cccs2)CC1 (stereo not drawn) | 0.2% | x | u | -5.9% | 14.6µM* | x
CNS(=O)(=O)c1cc(-c2nnc(Nc3ccc(NC(C)=O)cc3)c3ccccc23)ccc1C | 2.6% | 33.1% | 16.4µM* | -40.1% | 18.4µM* | -1.1%
Cc1ccc(-n2nc3c(=O)n(C(C)C(=O)NCCCc4ccccc4)nc(C)c3c2C)cc1 (stereo not drawn) | -19.6% | 32.0% | 16.4µM* | u | 9.2µM* | -6.9%
Cc1ccc(C)c(S(=O)(=O)NCc2ccc(C(=O)N3CCCCC3C)cc2)c1 (stereo not drawn) | 25.6% | 38.2% | u | u | 23.1µM* | 5.0%
COc1ccc(Cn2c(=O)c3ccccc3n3c(-c4ccc(C)cc4)nnc23)cc1 | -15.9% | x | u | x | u | x
Cc1cc(C)n(-c2ccc(C(=O)Nc3ccc(C)c(S(=O)(=O)N4CCOCC4)c3)cc2)n1 | -18.6% | u | u | u | 16.4µM* | -1.4%
O=C(Oc1ccc(Cl)c(OC(=O)c2ccc(F)cc2)c1)c1ccc(F)cc1 | 4.1% | x | x | x | x | x
CCOc1cc(-c2noc(CCCC(N)=O)n2)cc(Br)c1OC | -13.4% | 5.8% | -26.7% | u | -24.9% | -3.7%
CCc1c(C(=O)Nc2ccc(OC)cc2OC)csc1C | 41.1% | x | x | x | x | x
SMILES | ALOX12 inh | RORgamma inh | TDP1 cell CPT | ELG1 DNA repair | TDP1 cell noCPT | Gal4-VP16 FLuc
COc1cc2cc(C(=O)N[C@@H](C)C(=O)Nc3ccc4c(c3)OCO4)n(C)c2c(OC)c1OC | -1.5% | x | x | x | x | x
CC(C)NC(=O)c1ccc(-n2nc(Sc3ccc(Cl)cc3)ccc2=O)cc1 | -4.8% | x | x | x | x | x
CC(C)(C)c1ccc(Cn2nnc3c(=O)[nH]c(C4CCN(C(=O)Cc5cccs5)CC4)nc32)cc1 | -9.6% | 31.8% | u | u | 20.6µM* | u
COCC1CCN(C(=O)COc2ccc(NC(=O)C3CC3)cn2)CC1 | 19.5% | x | x | x | x | x
O=C(NCc1ccccc1)c1ccc2nc(-c3ccccc3)c(-c3ccccc3)nc2c1 | -26.8% | x | x | x | x | x
COc1ccc(C(C)=O)c(OS(=O)(=O)c2ccc3c(c2)CCC3)c1 | -18.6% | x | x | x | x | x
COc1cccc(-c2nc(-c3c(C)noc3C)cc3c2cc(C)n3CCN(C)C)c1OC | -28.6%[176 µM] | x | x | x | x | x
CC(C)CN(CC1CN(C(=O)NCc2ccccc2)CCO1)C(=O)c1ccc2c(c1)OCO2 (stereo not drawn) | -0.9% | x | x | x | x | x
CC(C)Oc1ccc2c(NC(=O)CN3CCOCC3)nn(CC(F)(F)F)c2c1 | 10.0% | x | x | x | x | x
Cc1ccccc1CN1CCc2nc(N3CCN(c4ncccn4)CC3)ncc2C1 | u | x | u | x | 20.6µM* | x
CC(C)NC(=S)NC(=O)c1ccc(Cl)cc1Cl | u | 8.91µM* | u | -0.4% | u | 10µM*
COc1cccc(Oc2nnnn2-c2ccccc2)c1 | 0.0% | -3.2% | 0.3% | u | 3.9% | 20.7%
COc1ccc(/C=N/Nc2nc(N3CCCC3)nc(N3CCCC3)n2)cc1O | -0.3% | 11.2µM* | -21.6% | u | u | -7.6%
Cc1ccc(S(=O)(=O)N2CCN(Cc3ccccc3Cl)CC2)cc1 | u | x | u | x | 18.4µM* | x
CN(Cc1ccccc1)S(=O)(=O)c1ccc(NC(=S)NC(=O)C2CCCC2)cc1 | u | 5.01µM* | 5.17µM* | 16.4µM* | 4.61µM* | u
CSc1ccc(/C=C/c2nc3ccccc3n2S(=O)(=O)c2cccc(Cl)c2)cc1 | -18.4% | x | 13µM* | x | 10.3µM* | x
Cc1ccc(S(=O)(=O)Nc2ccccc2C(O)c2ccccc2)cc1 (stereo not drawn) | u | -0.4% | u | u | 18.4µM* | -11.2%

Bioassay records: PubChem, National Center for Advancing Translational Sciences (NCATS)
